In PubChem BioAssay (NCATS):
Records with an inconclusive call do not appear. Active and inactive are the calls of the source. Calls come from the whole dose curve; as a rule, active = well fitted curve in the direction sought with a large enough effect; inconclusive = small, poorly fitted or top-dose-only effect, or another doubt; inactive = no such curve, though single readings can be large; an effect the other way counts as inactive or inconclusive.

Columns and labels:
[1] = Quantitative High-Throughput drug screen in 47 multiple myeloma cell lines against the NCATS MIPE library collection: INA6_PLB cell viability assay (AID 1918965; note: nearly all actives have a fitted effect of over 55% in size; note: potency is the fitted concentration of half-maximal effect)
Outline: (§1)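 Myeloma cell lines, 500 cells per well, exposed to MIPE 4.0 library compounds for 48 h at 37C, 5% CO2. Viability from ATP by CellTiter-Glo luminescence; normalised to DMSO (100%) and media-only (0%) wells.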

[2] = Quantitative High-Throughput drug screen in 47 multiple myeloma cell lines against the NCATS MIPE library collection: H1112_PLB cell viability assay (AID 1918967; note: nearly all actives have a fitted effect of over 30% in size; note: potency is the fitted concentration of half-maximal effect)
Outline: (§2)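 Steps: seed 500 cells per well; pin-transfer MIPE 4.0 library; incubate 48 h at 37C, 5% CO2, humidified; add CellTiter-Glo, 5 min room temperature; read luminescence.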

[3] = Quantitative High-Throughput drug screen in 47 multiple myeloma cell lines against the NCATS MIPE library collection: Karpas25_ECACC cell viability assay (AID 1918968; note: nearly all actives have a fitted effect of over 35% in size; note: potency is the fitted concentration of half-maximal effect)
Outline: as §2

[4] = Quantitative High-Throughput drug screen in 47 multiple myeloma cell lines against the NCATS MIPE library collection: KMS12PE_JCRB cell viability assay (AID 1918972); note: nearly all actives have a fitted effect of over 30% in size; note: potency is the fitted concentration of half-maximal effect
Outline: as §1

[5] = Quantitative High-Throughput drug screen in 47 multiple myeloma cell lines against the NCATS MIPE library collection: KMS21BM_JCRB cell viability assay (AID 1918974); details: ATP luminescence, 48 h; viability: at 45.8 µM (top of the series) unless noted; note: potency is the fitted concentration of half-maximal effect
Outline: as §2

[6] = Quantitative High-Throughput drug screen in 47 multiple myeloma cell lines against the NCATS MIPE library collection: NCIH929_DSMZ cell viability assay (AID 1918978); note: nearly all actives have a fitted effect of over 35% in size; note: potency is the fitted concentration of half-maximal effect
Outline: (§3)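 500 cells/well per myeloma line exposed to pinned MIPE 4.0 compounds for 48 h at 37 °C, 5% CO2. Viability read as ATP by CellTiter-Glo luminescence, normalised to DMSO-only (100%) and media-only (0%) wells.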

[7] = Quantitative High-Throughput drug screen in 47 multiple myeloma cell lines against the NCATS MIPE library collection: MM1S_ATCC cell viability assay (AID 1918980); note: nearly all actives have a fitted effect of over 45% in size; note: potency is the fitted concentration of half-maximal effect
Outline: as §3

[8] = Quantitative High-Throughput drug screen in 47 multiple myeloma cell lines against the NCATS MIPE library collection: MM1R_ATCC cell viability assay (AID 1918981); note: nearly all actives have a fitted effect of over 35% in size; note: potency is the fitted concentration of half-maximal effect
Outline: as §3

[9] = Quantitative High-Throughput drug screen in 47 multiple myeloma cell lines against the NCATS MIPE library collection: LP1_DSMZ cell viability assay (AID 1918982); note: nearly all actives have a fitted effect of over 35% in size; note: potency is the fitted concentration of half-maximal effect
Outline: as §3

[10] = Quantitative High-Throughput drug screen in 47 multiple myeloma cell lines against the NCATS MIPE library collection: KMS27_JCRB cell viability assay (AID 1918970); note: nearly all actives have a fitted effect of over 30% in size; note: potency is the fitted concentration of half-maximal effect
Outline: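 Luminescent ATP read-out (CellTiter-Glo, 5 min at room temperature) after 48 h compound exposure of 500 KMS27_JCRB cells per well; DMSO wells define full viability and media-only wells zero.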

[11] = Quantitative High-Throughput drug screen in 47 multiple myeloma cell lines against the NCATS MIPE library collection: KMS28PE_JCRB cell viability assay (AID 1918983); note: nearly all actives have a fitted effect of over 35% in size; note: potency is the fitted concentration of half-maximal effect
Outline: as §3

[12] = Quantitative High-Throughput drug screen in 47 multiple myeloma cell lines against the NCATS MIPE library collection: L363_DSMZ cell viability assay (AID 1918984); note: nearly all actives have a fitted effect of over 40% in size; note: potency is the fitted concentration of half-maximal effect
Outline: as §3

[13] = Quantitative High-Throughput drug screen in 47 multiple myeloma cell lines against the NCATS MIPE library collection: KMS12BM_JCRB cell viability assay (AID 1918971); note: nearly all actives have a fitted effect of over 35% in size; note: potency is the fitted concentration of half-maximal effect
Outline: (§4)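 qHTS of the MIPE 4.0 collection: 500 myeloma cells/well, 48 h drug exposure at 37C in 5% CO2, then CellTiter-Glo for 5 min at room temperature before luminescence reading.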

[14] = Quantitative High-Throughput drug screen in 47 multiple myeloma cell lines against the NCATS MIPE library collection: MMM1_PLB cell viability assay (AID 1918976)
Outline: as §3

[15] = Quantitative High-Throughput drug screen in 47 multiple myeloma cell lines against the NCATS MIPE library collection: OCIMY1_PLB cell viability assay (AID 1918979); note: nearly all actives have a fitted effect of over 35% in size; note: potency is the fitted concentration of half-maximal effect
Outline: as §3

[16] = Quantitative High-Throughput drug screen in 47 multiple myeloma cell lines against the NCATS MIPE library collection: MOLP8_DSMZ cell viability assay (AID 1918977); note: nearly all actives have a fitted effect of over 45% in size
Outline: as §3

[17] = Quantitative High-Throughput drug screen in 47 multiple myeloma cell lines against the NCATS MIPE library collection: KMS26_JCRB cell viability assay (AID 1918975); note: nearly all actives have a fitted effect of over 45% in size; note: potency is the fitted concentration of half-maximal effect
Outline: as §4

[18] = Quantitative High-Throughput drug screen in 47 multiple myeloma cell lines against the NCATS MIPE library collection: KMS20_JCRB cell viability assay (AID 1918973); note: nearly all actives have a fitted effect of over 45% in size
Outline: as §2

CC(C)(C)NCC(O)c1ccc(O)c(CO)c1 (stereo not given)
inactive: Potency [1] | Potency [2] | Potency [4] | Potency [5] | Potency [6] | Potency [9]
active: Potency [3] 0.0418 µM | Potency [7] 0.059 µM | Potency [8] 0.0264 µM

O=C(Nc1cccnc1)N1CCC(Cc2cccc(Oc3ccc(C(F)(F)F)cn3)c2)CC1
active: Potency [1] 11.8 µM | Potency [2] 10.5 µM | Potency [3] 9.35 µM | Potency [10] 16.6 µM | Potency [4] 16.6 µM | Potency [5] 9.35 µM | Potency [7] 14.8 µM | Potency [8] 13.2 µM | Potency [11] 16.6 µM | Potency [12] 4.69 µM

Cc1ccccc1C(C(=O)NC1CCCC1)N(C(=O)Cn1cnc2ccccc21)c1cccc(F)c1 (stereo not given)
inactive: Potency [10] | Potency [15] | Potency [8] | Potency [11]
active: Potency [1] 20.9 µM | Potency [3] 20.9 µM | Potency [13] 14.8 µM | Potency [14] 16.6 µM | Potency [6] 18.7 µM | Potency [7] 18.7 µM | Potency [9] 3.32 µM

CCCS(=O)(=O)Nc1ccc(F)c(C(=O)c2c[nH]c3ncc(-c4ccc(Cl)cc4)cc23)c1F
inactive: Potency [10] | Potency [12]
active: Potency [1] 8.33 µM | Potency [2] 9.35 µM | Potency [3] 9.35 µM | Potency [13] 20.9 µM | Potency [7] 7.43 µM | Potency [9] 16.6 µM

NC(N)=NC(=O)c1nc(Cl)c(N)nc1N
active: Potency [1] 5.26 µM | Potency [2] 8.33 µM | Potency [10] 14.8 µM | Potency [6] 9.35 µM | Potency [7] 20.9 µM
inactive: Potency [13] | Potency [16] | Potency [15] | Potency [9]

Cc1cc([C@@H](C)Nc2ccccc2C(=O)O)c2nc(N3CCOCC3)cc(=O)n2c1
active: Potency [1] 13.6 µM | Potency [3] 3.03 µM | Potency [10] 10.8 µM | viability [5] 15.1% [at 92.2 µM] | Potency [17] 27 µM | Potency [14] 19.1 µM | Potency [15] 8.55 µM | Potency [7] 9.59 µM | Potency [8] 27 µM

Cc1ccc(N(CC2=NCCN2)c2cccc(O)c2)cc1
active: Potency [1] 13.2 µM | Potency [2] 26.4 µM | Potency [3] 4.69 µM | Potency [10] 16.6 µM | Potency [14] 2.96 µM | Potency [7] 20.9 µM | Potency [11] 5.26 µM | Potency [12] 11.8 µM
inactive: Potency [18] | Potency [6]

CNCc1ccc(-c2[nH]c3cc(F)cc4c3c2CCNC4=O)cc1
active: Potency [1] 23.5 µM
inactive: Potency [2] | Potency [3] | Potency [4] | Potency [6] | Potency [15] | Potency [8] | Potency [9] | Potency [11] | Potency [12]

O=C1CCCC2=C1C(c1[nH]ncc1Cl)N=C(Nc1nc3ccccc3o1)N2 (stereo not given)
inactive: Potency [2] | Potency [15] | Potency [8] | Potency [11]
active: Potency [1] 5.9 µM | Potency [3] 0.662 µM | Potency [13] 4.69 µM | Potency [4] 1.87 µM | Potency [14] 4.69 µM | Potency [6] 5.9 µM

CCOc1cc(C(=O)Nc2ccc(Cl)c(-c3nc4ccccc4[nH]3)c2)cc(OCC)c1OCC
active: Potency [1] 11.8 µM | Potency [3] 10.5 µM | Potency [8] 13.2 µM | Potency [9] 14.8 µM
inactive: Potency [17] | Potency [16] | Potency [11]

CCCCNc1cc(C(=O)O)cc(S(N)(=O)=O)c1Oc1ccccc1
inactive: Potency [1] | Potency [4] | Potency [17] | Potency [16] | Potency [6] | Potency [15] | Potency [8] | Potency [9] | Potency [11] | Potency [12]

Cn1cnc([N+](=O)[O-])c1Sc1ncnc2nc[nH]c12
inactive: Potency [16] | Potency [11]
active: Potency [1] 5.26 µM | Potency [2] 10.5 µM | Potency [3] 16.6 µM | Potency [17] 11.8 µM | Potency [6] 16.6 µM

Nc1nc2ccc(OC(F)(F)F)cc2s1
inactive: Potency [1] | Potency [2] | Potency [3] | Potency [10] | Potency [4] | Potency [12]
active: Potency [14] 23.5 µM | Potency [7] 2.64 µM | Potency [11] 23.5 µM

O=C(C1CC1)N1CC[C@@H](Cn2c(-c3ccc(-c4ccc5occc5c4)cc3)nc3cnccc32)C1
inactive: Potency [2] | Potency [6] | Potency [7] | Potency [11]
active: Potency [1] 20.9 µM | Potency [4] 29.6 µM | Potency [9] 10.5 µM

S=C(NCc1ccc2c(c1)OCO2)N1CCN(c2ncnc3c2oc2ccccc23)CC1
active: Potency [1] 1.08 µM | Potency [2] 0.605 µM | Potency [3] 0.303 µM | Potency [10] 4.29 µM | Potency [13] 1.91 µM | Potency [4] 1.52 µM | Potency [5] 1.21 µM | Potency [14] 1.21 µM | Potency [6] 4.81 µM | Potency [15] 42.9 µM | Potency [7] 3.82 µM | Potency [9] 2.7 µM | Potency [11] 6.05 µM | Potency [12] 0.605 µM
